# Screening results as filed in PubChem.
# Most compounds without a hit are left out; they make up all but 4.7% or so of the library.
# LMP1 NFkB inh: EBV LMP1-driven NF-kappaB luciferase reporter inhibitors, primary screen, cell-based, luminescence, single point; LMP1-induced NF-kappaB luciferase reporter cells; inhibition, % at 12.5 µM; 0.69% of 350,000 active; in the data active = inhibition above about 41%; inconclusive = no clear call, values can overlap the other calls
# TROY signal inh: inhibitors of TROY-driven NF-kB signaling, primary screen, Q293 LMP1-TROYcd cells, NF-kB luciferase, uHTS. AID 1347056, 2019. 0.98% of 360,000 active. Q293 LMP1-TROYcd NF-kB luciferase reporter, 4 h. inhibition, % at 10 µM;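 active = compounds whose plate-normalised and pattern-corrected inhibition of the luciferase reporter signal at the single screening dose is 50% or more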
# TWEAK-Fn14 inh: inhibitors of TWEAK-Fn14 signaling, primary screen, luciferase reporter cells, uHTS | TWEAK-stimulated Fn14 reporter cells, luciferase luminescence, 8 h | 2% of 360,000 active | inhibition, % at 10 µM; in the data active = inhibition above about 50%
# HSF1 inhib: HSF1 inhibitors in luciferase reporter cells, primary screen, cell-based, NIH3T3, luminescence | NIH3T3-HGL HSE-luciferase, MG132-induced, luminescence 8 h; hits give low values | activity change, negative = inhibition, % at 7.5 µM (by protocol) | 0.77% of 300,000 active | AID 2098, 2009;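 active = more than half of replicate wells show activity change below -50%, luminescence cut by over half; inconclusive = some wells, but at most half, below -50%; inactive = no replicate well below -50%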;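 note: luciferase reports HSF-1 transcriptional activity via heat shock element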
# HSP90 inh: HSP90 inhibitors, primary screen, cell lysate, luminescence | Heat shock protein HSP 90 (rabbit reticulocyte lysate; luciferase refolding) | Rabbit reticulocyte lysate, luciferase refolding luminescence, 3 h | inhibition, % at 5.6 µM | 0.91% of 290,000 active | AID 1789, 2009;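 active = inhibition above the screen-wide mean plus 3 SD, computed separately per campaign, cut at about 16% in these data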;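 note: inhibitors lower the luminescence because luciferase stays unfolded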
# HSF1 activator: HSF-1 activators, primary screen, NIH3T3-HGL cells, MG132 stress, luminescence, single point. 1.7% of 300,000 active. activation, % at 9 µM. NIH3T3-HGL HSF-1 luciferase reporter, 8 h; 100% = twice DMSO control signal;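 active = mean replicate activation of at least 50% with a set share of replicates each reaching 50%; inconclusive = only one of those two conditions met; inactive = mean below 50% and too few replicates reaching it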
# A number is an active result; i = inactive; ? = inconclusive; nt = not tested or not shown; ! = a repeat was not active.
SMILES,LMP1 NFkB inh,TROY signal inh,TWEAK-Fn14 inh,HSF1 inhib,HSP90 inh,HSF1 activator
O=C(NCCNc1ccnc2cc(Cl)ccc12)c1ccccc1F,i,i,i,-79,i,i
CCOC(=O)C(=CNc1ccc2c(c1)CCN2C(C)=O)C(=O)OCC,49,i,i,i,i,i
Cc1cccc(NC(=S)Nc2cccc3ccccc23)c1,i,i,i,i,i,i
Cc1ccc(/C=N/N2CCN(C3c4ccccc4-c4ccccc43)CC2)s1,i,53.7,61.6,i,i,i
CCOc1cc(/C=C(\C#N)C(=O)Nc2cccc(C(=O)O)c2)cc(Br)c1OC(=O)c1ccc(OC)cc1,i,62.4,i,i,i,i
C=CC[C@@H](CC(=O)N(CCO)Cc1ccccc1)C(=O)N[C@H](COC(=O)[C@@H](CC=C)CC(=O)OC(C)(C)C)Cc1c[nH]c2ccccc12,i,i,i,nt,nt,nt
Cc1ccc(OCC(=O)Nc2ccc(N3CCN(C(=O)c4ccco4)CC3)cc2)cc1C,i,i,i,i,i,i
O=C(CNC(=O)c1ccccc1)NCCCSc1ccccc1,i,i,i,nt,nt,nt
N=C1S/C(=C\c2ccc(-c3cccc(Cl)c3)o2)C(=O)N1c1nccs1,i,i,90.2,i,i,222.6
COc1ccc(-c2cn3nc4c(nc3n2)CCCC4)cc1,62.3,i,i,nt,i,nt
CCC(C)[C@H](NC(=O)NCc1cccc(OC)c1)C(=O)O (stereo not given in full),i,i,i,-83,i,i
Cc1cc(C)c2nc(NC(=O)c3ccc([N+](=O)[O-])o3)sc2c1,i,i,i,i,i,i
COc1ccc(CCn2c(N)c(C(=O)NCc3ccco3)c3nc4ccccc4nc32)cc1OC,i,i,i,i,i,i
COc1ccc(C(=O)NC(=S)NNC(=O)c2ccc(C)cc2)cc1,i,i,i,i,nt,i
C#CCOCCOCCOCCNc1nc(N2CCN(C(=O)CCCCCCCCCCNC(=O)Cn3cc(C[C@@H](C)O)nn3)CC2)nc(N2CCN(C(=O)CCCCCCCCCCNC(=O)[C@@H](CCSC)n3cc(CCO)nn3)CC2)n1,i,i,60,nt,nt,nt
C#CCOCCOCCOCCNc1nc(N2CCN(C(=O)CCCCCCCCCCNC(=O)Cn3cc(C[C@@H](C)O)nn3)CC2)nc(N2CCN(C(=O)CCCCCCCCCCNC(=O)[C@@H]([C@H](C)O)n3cc(C)nn3)CC2)n1,i,i,84,nt,nt,nt
CCOC(=O)C1(C)CCCN(C(=O)c2ccc(OC)cc2OC)C1 (stereo not given),nt,i,i,nt,nt,nt
O=C(N/N=C/c1cccc(OCc2ccccc2)c1)c1cccs1,i,i,i,i,i,i
Cc1cc2cc(CN(Cc3ccco3)S(=O)(=O)c3c(C)ccc4nsnc34)c(=O)[nH]c2cc1C,43.8,i,i,i,i,i
CCCNC(=O)Cn1c2ccccc2c2nc(=O)cc(C)n21,i,i,i,i,i,i
CC1(C)CC(=O)C2=C(C1)Oc1nc3ccccc3cc1C2C(C#N)C#N (stereo not given),i,i,68.6,i,i,i
N#CC(c1cccc(Cl)c1)c1ccc2c(C(F)(F)F)cc(C(F)(F)F)nc2n1 (stereo not given),i,64,i,i,i,i
O=C(Cc1ccc2c(c1)CCCC2)Nc1ccc2ccccc2c1,i,i,i,i,i,57
CN(CCCNC(=O)C1CCC(=O)N1Cc1ccccc1Cl)c1ccccc1 (stereo not given),i,i,i,i,i,i
Cc1ccc(S(=O)(=O)c2c(N)n(NC(=O)c3ccccc3C)c3nc4ccccc4nc23)cc1,i,i,i,i,i,i
SMILES,LMP1 NFkB inh,TROY signal inh,TWEAK-Fn14 inh,HSF1 inhib,HSP90 inh,HSF1 activator
CC1(C(=O)NS(=O)(=O)C2CC2)CCN(C(=O)c2cccc(Cl)c2)C1 (stereo not given),nt,i,i,nt,nt,nt
CC(=O)OCCCCON1C(=O)c2ccccc2C1=O,i,i,i,i,i,i
O=C1/C(=C\c2ccc(O)c(O)c2)C(c2ccccc2)=NN1c1ccccc1,i,i,i,i,i,i
c1ccc(CNc2nc3ccccc3n3cnnc23)nc1,i,i,i,i,i,i
O=C(CSCc1nc2ccccc2[nH]1)Nc1ccc2ccccc2c1,i,i,i,i,i,i
CC(C)(C)C(=O)Nc1cccc(-c2cc(-c3c(Cl)cccc3Cl)no2)c1,i,i,i,i,i,54.1
CCCC(C(=O)NCCC(C)C)N(Cc1ccc(F)cc1)C(=O)c1snc(C(N)=O)c1N (stereo not given),i,i,i,i,i,i
Cc1ccc(C(=O)N2N=C(c3ccc(NS(C)(=O)=O)cc3)CC2c2cccs2)cc1 (stereo not given),i,i,i,i,i,i
CCOC(=O)/C(=C\c1cccnc1)C(=O)c1cc(C(C)=O)c(Nc2ccccc2)s1,i,85.7,106.1,-93.2,i,i
NC(=O)[C@H]1CC2(CC(c3cccc(NC(=O)COc4ccc(Cl)cc4)c3)=NO2)CN1C(=O)Cc1ccc([N+](=O)[O-])cc1 (stereo not given in full),i,i,65,i,nt,i
Nc1cc2sc(-c3ccc(C(=O)O)cc3)nc2cc1Cl,i,i,i,i,18,i
Cc1cccc(C)c1-n1c(C)cc(/C=C2\NC(=O)NC2=O)c1C,i,i,i,-52,i,i
COc1ccc(Nc2nc(N)c([N+](=O)[O-])c(N3CCOCC3)n2)cc1,i,i,i,i,i,i
COC(=O)c1sc2nc(C)nc(SCC(=O)Nc3sccc3C(N)=O)c2c1C,i,i,59.7,nt,nt,nt
Cc1ccc(S(=O)(=O)NCC(=O)OCC(=O)N2CC(C)OC(C)C2)cc1 (stereo not given),i,i,i,nt,nt,nt
Cc1noc(C)c1S(=O)(=O)N1CCCCC1c1cc(C(=O)Nc2cccc3c2CCCC3)no1 (stereo not given),nt,i,i,nt,nt,nt
C[C@H](CO)N1C[C@H](C)[C@H](CN(C)C(=O)Cc2cccnc2)Oc2ncc(Br)cc2C1=O,i,i,i,nt,nt,nt
CN(C)c1cccc(NC(=O)C2Cc3c(-c4ccccc4Oc4ccccc4)ccnc3O2)c1 (stereo not given),nt,i,i,nt,nt,nt
COc1ccc(C(=O)N/C(=C\c2cccs2)c2nc3ccccc3[nH]2)cc1OC,i,i,i,-60.4,i,i
Cc1cccc(NC(=O)c2nc[nH]c2C(=O)Nc2ccccc2F)c1,i,i,i,nt,nt,nt
CCN(CC)c1ccc(/C=N/NC(=O)c2ccco2)cc1,i,i,64,i,i,i
O=[N+]([O-])c1ccc(N2N=C(c3ccccc3)CC2c2ccccc2O)cc1 (stereo not given),i,60,81,i,i,i
CC1CC(C)CN(S(=O)(=O)c2ccc(NC(=O)CCN3C(=O)C4CC=CCC4C3=O)cc2)C1 (stereo not given),71.7,i,i,nt,nt,nt
CC(=O)Nc1cccc(-c2csc(C(O)c3cccc(Cl)c3)n2)c1 (stereo not given),nt,i,i,nt,nt,nt
